Screens as filed in PubChem.
Hits are enriched below; roughly 17% of the tested compounds scored in any of these assays.
DT40 TDP1 CPT: qHTS for Inhibitors of human tyrosyl-DNA phosphodiesterase 1 (TDP1): qHTS in cells in presence of CPT. 420,000 tested, 12% active. chicken DT40 Tdp1-/-;hTDP1 cells + 20 nM CPT, ATP luminescence, 48 h. AID 686979, 2013. Potency, µM (doses to about 46.2 µM), most hits filed as inhibitors; note: nearly all actives have a fitted effect of over 55% in size
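Chicken DT40 Tdp1-/- cells complemented with human TDP1, 400 cells/well, exposed to compounds plus 20 nM camptothecin for at least 48 h at 37 C; viability read as ATP content by CellTiter-Glo luminescence.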
HepG2 tox: qHTS for Inhibitors of TGF-b: Cytotox Counterscreen; AID 588856, 2011; HepG2 CAGA-GFP viability, ATP luminescence, 18 h; Potency, µM (highest dose often 46.1 µM), actives largely listed as cytotoxic; 410,000 tested, 0.76% active
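CellTiter-Glo luminescence gave cytotoxicity after 18 hours at 37 degrees C. The cells were HepG2 CAGA-GFP in 1% FBS DMEM, stimulated with 500 pg/mL TGF-beta after compound addition. %Activity was normalised to no-cell wells (complete cell-killing) and DMSO (no toxicity), and curves were fitted and classified.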
HT1080 IDH1KD tx: qHTS for induction of synthetic lethality in tumor cells producing 2HG: qHTS for the HT-1080-IDH1KD cell line; 360,000 tested, 2% active; Potency, µM (highest dose often 46.1 µM), hits mostly cytotoxic; HT-1080 IDH1 knockdown viability, ATP luminescence, 48 h
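CellTiter-Glo luminescence after 48 h compound exposure at 37 degrees C of IDH1-knockdown HT-1080 cells in 5% FBS RPMI. %Activity scaled between DMSO wells and cell-free media wells, with curves fitted and assigned curve classes.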
TGFb inhibitor: qHTS for Inhibitors of TGF-b | HepG2 CAGA-GFP TGF-b/SMAD3 reporter, GFP fluorescence, 18 h; TGF-beta stimulated, 500 pg/mL final | Potency, µM (titrated, usually from 46.1 µM), hits mostly inhibitors | 410,000 tested, 1.2% active | AID 588855, 2011; note: nearly all actives have a fitted effect of over 65% in size
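Inhibition of TGF-beta-driven CAGA-GFP reporter expression in HEPG2 cells is measured by cellular GFP fluorescence after 18 h stimulation with 500 pg/mL recombinant TGF-beta in 1% FBS medium at 37 degrees C.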
DT40 TDP1 no CPT: qHTS for Inhibitors of human tyrosyl-DNA phosphodiesterase 1 (TDP1): qHTS in cells in absence of CPT; AID 686978, 2013; DT40 Tdp1-/- hTDP1 cells, no CPT, ATP luminescence, 48 h; Potency, µM (highest dose often 46.2 µM), actives largely listed as inhibitors; 420,000 tested, 15% active; note: nearly all actives have a fitted effect of over 55% in size
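Compound effects on proliferation are scored in DT40 Tdp1-/-;hTDP1 cells in the absence of CPT. ATP levels (CellTiter-Glo luminescence) are recorded after a ≥48 hr, 37 °C incubation.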
HT1080-NT tox: qHTS for induction of synthetic lethality in tumor cells producing 2HG: qHTS for the HT-1080-NT fibrosarcoma cell line. 360,000 tested, 1.6% active. HT-1080-NT fibrosarcoma viability, CellTiter-Glo ATP luminescence, 48 h. Potency, µM (highest dose often 46.1 µM), most hits filed as cytotoxic;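 note: NT is the 2HG producing partner of a matched IDH1 knockdown line; nearly all actives have a fitted effect of over 55% in size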
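Viability of the 2HG-overproducing fibrosarcoma line after 48 hours of compound exposure at 37 degrees C was determined by luminescence with CellTiter-Glo, and concentration-effect curves were then fitted and categorized.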
Numbers stand for hits; . = inactive; ? = inconclusive; / = no result shown; ! = not active in a repeat; [ ] = remark or other dose. Calls come from the whole dose curve; as a rule, active = well fitted curve in the direction sought with a large enough effect; inconclusive = small, poorly fitted or top-dose-only effect, or another doubt; inactive = no such curve, though single readings can be large; an effect the other way counts as inactive or inconclusive.

SMILES	DT40 TDP1 CPT	HepG2 tox	HT1080 IDH1KD tx	TGFb inhibitor	DT40 TDP1 no CPT	HT1080-NT tox
C=CCN(c1ccccc1)S(=O)(=O)c1cccc(C(=O)NCC(c2ccc(OC)cc2)N2CCCCC2)c1 (stereo not drawn)	5.8µM	.	.	.	5.8µM	.
COc1ccc(C2CC(C(F)(F)F)n3nc(C(N)=O)c(Cl)c3N2)cc1OC (stereo not drawn)	.	.	.	.	?	.
OC(c1ccccc1)(c1ccccc1)C1CCN(CCCOc2ccccc2Cl)CC1	21µM	/	?	/	16µM	21µM
Cc1[nH]n2c(=O)c3c(nc2c1-c1ccc(F)cc1)CCCC3	16µM	.	.	.	?	.
COCCn1c(=O)c(-c2ccc(OC)cc2)nc2cnc(OCc3ccccc3)nc21	.	/	/	/	.	/
COc1ccc(CCC(=O)Nc2cccc(S(=O)(=O)N3CCCCCC3)c2)cc1OC	?	.	.	.	15µM	.[9.24 µM]
Cn1c(CN2CCCCC2)nc2cc(NC(=O)c3ccc(F)cc3)ccc21	.	.	.	.	.	.
CCCN1Cc2cccc(C(=O)Nc3cc(C)cc(C)c3)c2C1=O	.	.	/	.	?	/
CC(=O)c1ccc(Nc2nc(C(N)CC(C)C)cs2)cc1 (stereo not drawn)	?	.	.	.	16µM	.
O=C(CCSc1ccc(Cl)cc1)N1CCN(c2ccc(O)cc2)CC1	.	.	?	?	.	?
CS(=O)(=O)c1ccc(Cl)c(NC(=O)CN2C(=O)C3CCCCC3C2=O)c1 (stereo not drawn)	.	.	.	.	.	.
Oc1ccc(N=Cc2ccc(-c3cccs3)s2)cc1	?	7.9µM	10µM	11µM	?	.[9.24 µM]
CN1CCN(c2nc(-c3ccncc3)nc3ccccc23)CC1	?	.	?	.	?	?
CCN(CC)S(=O)(=O)c1ccc(C(=O)Nc2nnc(-c3ccco3)o2)cc1	?	.	?	.	23.1µM	.
CN(C)Cc1csc(Nc2ccc(C(=O)c3ccccc3)cc2)n1	18µM	.	.	.	?	.
O=C(Cn1c2ccccc2c(=O)c2ccccc21)N/N=C/c1ccc(N2CCCC2)c([N+](=O)[O-])c1	18µM	.	.	.	?	.
O=C(CS(=O)CC(=O)NC12CC3CC(CC(C3)C1)C2)Nc1ccc(F)cc1 (stereo not drawn)	.	.	.	.	.	.
CCn1cc2nc(SCC(=O)Nc3ccc(OC)c(OC)c3)n(Cc3ccc(OC)cc3)c(=O)c2n1	?	.	.	.	?	.
COc1ccc(OC)c2c1sc(=NC(=O)C(C)C)n2C	23µM	.	.	.	?	.
COc1cc2c(cc1OC)CN(C(=O)c1nn(Cc3ccccc3)c(=O)c3ccccc13)CC2	?	.	.	.	16.4µM	.
Cc1ccc(-c2nnn(CC(=O)N(Cc3cccs3)C(C(=O)NC3CCCC3)c3ccncc3)n2)cc1 (stereo not drawn)	?	.	?	?	.	16µM
Cc1ccc2cc(CN(C(=O)c3ccco3)c3ccccc3C)c(=O)[nH]c2c1	?	.	.	.	21µM	.
CCOC(=O)[C@]12CCCC=C1N(Cc1cccc3ccccc13)C(=O)[C@H](CC(=O)N1CCCCC1)C2	18.4µM	/	.	/	25.9µM	.
CCOc1ccccc1CN1CCCC(c2nc(C)ncc2-c2ccc(F)cc2)C1 (stereo not drawn)	?	/	/	/	18.4µM	/
O=C(NCc1ccccc1)c1ccc(S(=O)(=O)N2CCCCCC2)cc1	?	.	.	.	?	.
SMILES	DT40 TDP1 CPT	HepG2 tox	HT1080 IDH1KD tx	TGFb inhibitor	DT40 TDP1 no CPT	HT1080-NT tox
CCOc1ccc(C2CC(c3ccc(F)cc3)n3ncnc3N2)cc1 (stereo not drawn)	?	.	.	.	20.6µM	.
O=C1CC(c2c(Cl)cccc2Cl)c2c(ccc3ccccc23)N1 (stereo not drawn)	?	.	/	?	26µM	/
Cc1noc(C)c1C(=O)N1CCN(c2ccc(OCc3ccccc3)cc2)CC1	14.6µM	.	.	.	16.4µM	.
O=C(Nc1ccc(N2CCCC2)c(Cl)c1)c1ccc([N+](=O)[O-])o1	8.2µM	.	5.8µM	?	18µM	5.8µM
C=CCOc1ccc2ccccc2c1CNc1ncn[nH]1	.	.	.	.	.	.
COc1cccc2c1C(=O)c1c(O)c3c(c(O)c1C2=O)CC(O)(C(=O)CO)CC3OC1CC(N(C)C)C(O)C(C)O1 (stereo not drawn)	0.015µM	.	0.41µM	0.79µM	0.15µM	?
C/C(=N/NC(N)=S)c1ccccc1[N+](=O)[O-]	?	.	.	.	.	.
Cc1ccc(NS(=O)(=O)c2coc(C(N)=O)c2)cc1F	.	.	.	.	.	.
Cc1oc(-c2cccc(Br)c2)nc1CN1CCC(C(=O)NCc2ccccc2)CC1	18µM	.	/	.	?	/
Cc1ccc(Cn2c(C)c3cnn(CC(=O)N4CCN(c5ccc(F)cc5)CC4)c(=O)c3c2C)cc1	10.3µM	.	/	?	11.6µM	/
N#CC1=C(N)N(c2ccccc2)C2=C(C(=O)CCC2)C1c1ccsc1 (stereo not drawn)	.	.	?	.	.	11µM
CN1CCc2c(sc3nc(NN)n(Cc4ccccc4)c(=O)c23)C1	.	.	.	.	.	.
O=C(Nc1cccs1)Nc1ccccc1Br	?	.	.	?	?	.
Cc1ccc(OCC(=O)NCCNC(=O)c2cnccn2)cc1C	.	.	.	.	.	.
CC(C)CNC(=O)c1ccc(C2SCC(=O)N2Cc2ccccc2)cc1 (stereo not drawn)	?	.	.	.	16.4µM	.
Cc1ccc(C2CCN(C(=O)c3cnn(-c4ccc(C)c(C)c4)c3C3CCN(C(=O)OC(C)(C)C)CC3)C2)cc1 (stereo not drawn)	10.3µM	.	/	.	13µM	/
CCOc1cccc(C(=O)Nc2ccc3ccccc3c2)c1	.	.	.	.	.	.
CCCCC(=O)NC(=S)Nc1c(C)cc(Br)cc1C	20.6µM	.	.	.	18.4µM	.
